Assay results reported in PubChem BioAssay (NCATS).
Values joined by “and” are separate entries in the source; they are usually repeats but may differ in a detail not shown here. Equal values may be shown once. Results filed as inconclusive are left out. Active and inactive are the calls of the source. Calls come from the whole dose curve; as a rule, active = well fitted curve in the direction sought with a large enough effect; inconclusive = small, poorly fitted or top-dose-only effect, or another doubt; inactive = no such curve, though single readings can be large; an effect the other way counts as inactive or inconclusive.

Assays:
[1] = Viability qHTS for spleen associated tyrosine kinase inhibitor (SYKi) naive MV4-11 cells (AID 1963823); conditions: MV4-11 AML viability, CellTiter-Glo luminescence, 72 h; series mostly up to 45 µM; note: nearly all actives have a fitted effect of over 40% in size
How it was run: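 In this viability screen, compounds acted on SYK inhibitor naive MV4-11 cells for three days (72 hr, 37 C). Remaining viable cells were measured by CellTiter-Glo luminescence following a 10 min room-temperature development.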

[2] = Viability qHTS for spleen associated tyrosine kinase inhibitor (SYKi) drug resistant MV4-11 cells (AID 1963824); conditions: SYKi-resistant MV4-11 viability, CellTiter-Glo, 72 h; series mostly up to 45 µM; note: nearly all actives have a fitted effect of over 35% in size
How it was run: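 SYK-inhibitor-resistant MV4-11 AML cells were seeded at 500 per well onto compound and cultured 72 hours (37 °C, 5% CO2). CellTiter-Glo was then added, and after 10 min at room temperature, luminescence gave viability.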

[3] = Cellular viability qHTS for adrenocortical cancer (ACC) cell line SW-13 (AID 1963989); conditions: SW-13 ACC cells viability, CellTiter-Glo, 48 h; activity (max response): hits give low values; note: nearly all actives have a fitted effect of over 65% in size;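 for activity (max response): cells grown in serum-free medium with ITS supplement; % is set by controls: 0 for no effect and ±100 for the full control effect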
How it was run: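 48 h treatment, SW-13 in ITS/DMEM serum-free; doses up to 46 uM; readout CellTiter-Glo luminescence; curve fit four-parameter logistic.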

[4] = Cellular viability qHTS for adrenocortical cancer (ACC) cell line NCI-H295R (AID 1963990); conditions: CellTiter-Glo ATP luminescence, 48 h; series mostly up to 46.1 µM; note: nearly all actives have a fitted effect of over 60% in size
How it was run: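 Compound titrations (up to 46 uM final) are applied to NCI-H295R cultures for 48 h at 37C. Viable cell number is estimated by CellTiter-Glo signal, normalised to DMSO and doxorubicin controls.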
Potency is the fitted concentration of half-maximal effect.

SMILES	Potency [1]	Potency [2]	activity (max response) [3]	Potency [4]	Potency [3]
C[C@@H]1CCN(C(=O)[C@H](CCCN=C(N)N)NS(=O)(=O)c2cccc3c2NC[C@H](C)C3)[C@@H](C(=O)O)C1	inactive	inactive	1.57% (inactive)	inactive	–
COc1cc(C)[nH]c(=O)c1CN1CCc2c(Cl)cc([C@H](OC)C3COC3)c(Cl)c2C1=O	inactive	inactive	-0.836% (inactive)	inactive	–
CN1CCN(C2CCC(n3cc(-c4ccc(Oc5ccccc5)cc4)c4c(N)ncnc43)CC2)CC1 (stereo not given)	0.0231 µM (active)	58 nM (active) and 74.2 nM (active)	–	7.08 µM (active)	1.58 µM (active)
Cc1cc(OCc2nnc(SC3CCCC3)n2-c2cccnc2)ccc1-c1ccc(S(C)(=O)=O)cc1	0.184 µM (active)	0.116 µM (active)	-6.15% (inactive)	inactive	–
CC1=C(C(=O)O)N2C(=O)[C@@H](NC(=O)[C@H](N)c3ccc(O)cc3)[C@H]2SC1	inactive	inactive	8.09% (inactive)	inactive	–
Cc1c(O)cccc1C(=O)N[C@@H](CSc1ccccc1)[C@H](O)CN1C[C@H]2CCCC[C@H]2C[C@H]1C(=O)NC(C)(C)C	23.7 µM (active)	13.3 µM (active)	–	6.51 µM (active)	20.6 µM (active)
O=S(=O)(Nc1ccc(-c2cccnc2)c2cccnc12)c1cccc(C(F)(F)F)c1	6.61 µM (active)	5.25 µM (active)	–	3.98 µM (active)	4.47 µM (active)
Nc1nc(N)c(-c2ccccc2)s1	inactive	inactive	6.99% (inactive)	inactive	–
CO[C@@]12[C@H](COC(N)=O)C3=C(C(=O)C(C)=C(N)C3=O)N1C[C@@H]1N[C@@H]12	119 nM (active) and 118 nM (active)	0.0742 µM (active)	9.06% (inactive) and -27.8% (inactive)	inactive	–
COc1cc(N2CCN(C(C)=O)CC2)ccc1Nc1ncc(Cl)c(Nc2ccc(N3CCN(C(C)=O)CC3)cc2OC)n1	291 nM (active) and 372 nM (active)	366 nM (active) and 1.05 µM (active)	–	12.6 µM (active)	25.1 µM (active)
NS(=O)(=O)c1cc(-c2nn[nH]n2)c(NCc2cccs2)cc1Cl	inactive	inactive	11.4% (inactive)	inactive	–
NC(=O)C1(N2CCCCC2)CCN(CCCN2c3ccccc3CCc3ccc(Cl)cc32)CC1	8.41 µM (active)	8.41 µM (active)	–	2.91 µM (active)	20.6 µM (active)
C=CC(=O)N1CC[C@@H](Oc2nc(Nc3ccc(N4CCC(N5CCN(C)CC5)CC4)cc3)c(C(N)=O)nc2CC)C1	0.0323 µM (active)	0.091 µM (active)	–	7.15 µM (active)	1.43 µM (active)
CCOC(=O)CCNc1cc(N2CCc3ccccc3CC2)nc(-c2ccccn2)n1	4.68 µM (active)	5.25 µM (active)	–	8.91 µM (active)	1.26 µM (active)
c1cc(-c2cnn3cc(-c4ccc(N5CCNCC5)cc4)cnc23)c2cccnc2c1	0.662 µM (active)	0.92 µM (active)	–	6.31 µM (active)	22.4 µM (active)
CCCCOc1cc(C(=O)OCCN(CC)CC)ccc1N	inactive	inactive	-10.3% (inactive)	inactive	–
Nc1ccc(S(=O)(=O)c2ccc(N)cc2)cc1	inactive	inactive	8.46% (inactive)	inactive	–
COc1cc2c(cc1O)CCN[C@]21CS[C@@H]2c3c(OC(C)=O)c(C)c4c(c3[C@H](COC1=O)N1[C@@H]2[C@H]2c3c(cc(C)c(OC)c3O)C[C@@H]([C@@H]1O)N2C)OCO4	0.0014 µM (active)	0.0015 µM (active)	–	0.0094 µM (active)	0.0038 µM (active)
COC(=O)[C@@H](N)Cc1ccc(O)c(O)c1	inactive	inactive	-15% (inactive)	inactive	–
C[C@H]1[C@H](O)O[C@@H]2O[C@@]3(C)CC[C@H]4[C@H](C)CC[C@@H]1[C@@]24OO3	0.731 µM (active)	0.731 µM (active)	–	3.55 µM (active)	12.6 µM (active)
O=C(Nc1ccnc(NC(=O)C2CC2)c1)c1c(Cl)cccc1Cl	5.17 µM (active)	4.68 µM (active)	–	11.2 µM (active)	15.8 µM (active)
OCCN1CCN(CCCN2c3ccccc3Sc3ccc(Cl)cc32)CC1	11.9 µM (active)	8.41 µM (active)	–	2.59 µM (active)	6.51 µM (active)
CCCCCN(CCCCC)C(=O)C(CCC(=O)O)NC(=O)c1ccc(Cl)c(Cl)c1 (stereo not given)	inactive	inactive	5.36% (inactive)	inactive	–
CN(C)Cc1ccc(S(=O)(=O)n2ccc(/C=C/C(=O)NO)c2)cc1	3.32 µM (active)	2.35 µM (active)	–	3.16 µM (active)	12.6 µM (active)
O=S(=O)(NCCNC/C=C/c1ccc(Br)cc1)c1cccc2cnccc12	5.17 µM (active) and 4.68 µM (active)	9.2 µM (active) and 11.8 µM (active)	–	28.2 µM (active)	31.6 µM (active)

SMILES	Potency [1]	Potency [2]	activity (max response) [3]	Potency [4]	Potency [3]
CC1=C(/C=C/C(C)=C/C=C/C(C)=C/C(=O)O)C(C)(C)CCC1	668 nM (active) and 132 nM (active)	1.06 µM (active) and 468 nM (active)	-7.6% (inactive) and 3.95% (inactive)	inactive	–
CCCCCCCCCCCCCCCCCCOCC(O)CO (stereo not given)	inactive	inactive	15% (inactive)	inactive	–
Cc1[nH]cnc1CN1CCN(C(=O)N[C@@H](CC(C)C)C(=O)O)[C@@H](Cc2ccccc2)C1=O	inactive	inactive	6.54% (inactive)	inactive	–
Cc1ccc(C(=O)C(=O)O)cc1C	inactive	inactive	1.9% (inactive)	inactive	–
O=C1CC2(CCCC2)CC(=O)N1CCNCC1COc2ccccc2O1 (stereo not given)	inactive	inactive	6.61% (inactive)	inactive	–
CN[C@@H]1[C@@H](O)[C@@H](O[C@@H]2[C@H](O)[C@H](O[C@H]3OC(CN)=CC[C@H]3N)[C@@H](N)C[C@H]2N)OCC1(C)O (stereo not given in full)	inactive	inactive	5.55% (inactive)	inactive	–
CCCCCCCCCCCCCCCC(=O)NCCO	inactive	inactive	3.88% (inactive)	inactive	–
CC(C)c1cc(CNc2nc(Nc3cc(C4CC4)[nH]n3)cc(N3CCN(C)CC3)n2)on1	0.0259 µM (active)	0.0231 µM (active)	–	1.58 µM (active)	3.98 µM (active)
CC(C)(O)c1ccccc1CC[C@@H](SCC1(CC(=O)O)CC1)c1cccc(/C=C/c2ccc3ccc(Cl)cc3n2)c1	inactive	inactive	11.5% (inactive)	inactive	–
C#Cc1ccc(-c2ccccc2F)cc1	inactive	inactive	-5.81% (inactive)	inactive	–
C[C@@H]1C[C@H]2[C@@H]3C[C@H](F)C4=CC(=O)C(Cl)=C[C@]4(C)[C@@]3(F)[C@@H](O)C[C@]2(C)[C@@]1(O)C(=O)CO	4.73 µM (active)	11.9 µM (active)	-6.49% (inactive)	inactive	–
CCS(=O)(=O)N1CCN(c2ccc(Nc3ncc(C(N)=O)c(NC4CC4)n3)cc2)CC1	130 nM (active) and 332 nM (active)	184 nM (active) and 525 nM (active)	–	10 µM (active)	22.4 µM (active)
Cc1ccc(-c2ncc(Cl)cc2-c2ccc(S(C)(=O)=O)cc2)cn1	inactive	inactive	3.04% (inactive) and -7.76% (inactive)	inactive	–
CCOC(=O)[C@H](CCc1ccccc1)N[C@@H](C)C(=O)N1[C@H](C(=O)O)C[C@@H]2CCC[C@@H]21	inactive	inactive	3.72% (inactive) and 7.5% (inactive)	inactive	–
CCN(CC)CCNc1ccc(C)c2sc3ccccc3c(=O)c12	5.25 µM (active)	7.42 µM (active)	–	15.8 µM (active)	25.1 µM (active)
COc1cc2ncnc(Oc3cccc(NC(=O)Nc4cc(C(C)(C)C(F)(F)F)on4)c3)c2cc1OC	0.164 µM (active)	0.291 µM (active)	-26.2% (inactive)	inactive	–
COc1ccc(S(=O)(=O)N2CCc3cccc(-c4ccncc4)c32)cc1	0.833 µM (active)	0.833 µM (active)	–	0.158 µM (active)	0.316 µM (active)
Cc1c(O)cccc1C(=O)NC(CSc1ccccc1)C(O)CN1CC2CCCCC2CC1C(=O)NC(C)(C)C (stereo not given)	16.6 µM (active)	11.8 µM (active)	–	17.8 µM (active)	28.2 µM (active)
c1ccc2sc(SN3CCOCC3)nc2c1	inactive	inactive	3.28% (inactive)	inactive	–
CC(Cc1ccccc1)(NC(=O)CN)c1ccccc1 (stereo not given)	inactive	inactive	8.44% (inactive)	inactive	–
CCS(=O)(=O)N1CCC([C@@H](C)n2c(C)c(C(=O)NCc3c(OC)cc(C)[nH]c3=O)c3ccccc32)CC1	inactive	inactive	8.68% (inactive)	inactive	–
CC1=C(C/C=C(\C)CCC[C@H](C)CCC[C@H](C)CCCC(C)C)C(=O)c2ccccc2C1=O	inactive	inactive	12.7% (inactive)	inactive	–
Cn1cncc1C(N)(c1ccc(Cl)cc1)c1ccc2c(c1)c(-c1cccc(Cl)c1)cc(=O)n2C (stereo not given)	1.05 µM (active)	1.86 µM (active)	–	3.55 µM (active)	6.31 µM (active)
OCc1ccccn1	inactive	inactive	-4.99% (inactive)	inactive	–
O=C1Nc2nc(-c3c(O)cccc3OCC3CC3)cc([C@@H]3CCCNC3)c2CO1	2.91 µM (active)	4.11 µM (active) and 5.25 µM (active)	–	17.8 µM (active)	22.4 µM (active)
